Laboratory results: PubChem BioAssay (Tox21)
Records with an inconclusive call do not appear. The source made the active and inactive calls. Unless noted, the call rests on the fitted dose curve; in most records, active means well fitted curve in the direction sought with a large enough effect in the repeat runs; inconclusive means weak or mixed curves; inactive means no such curve, though single readings can be large; an effect the other way counts as inactive or inconclusive.

Assays:
[1] = qHTS RealTime-Glo MT Cell Viability Assay in HEK293 cells - 0 hour (AID 1224880); further: top concentration of the series differs between compounds; on the % scale 0 is the no-effect control and ±100 the full control effect; nearly all actives have a fitted effect of over 45% in size
Procedure, shortened: (§1)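 Kinetic, non-lysing viability readout. Seed HEK293 (600/well) with reagent, incubate 5 h at 37 C/5% CO2, pin 23 nL compound in DMSO, incubate at 37 C, read luminescence at 0, 8, 16, 24, 32, 40 h.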

[2] = A CellTox Green Cytotoxicity Assay to monitor cytotoxicity in HEK293 cells - 32 hour (AID 1224881); further: nearly all actives have a fitted effect of over 40% in size; further: potency means the concentration at half of the fitted maximal effect
Procedure, shortened: (§2)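 Real-time, in one plate: 600 HEK293 cells/well with dead-cell DNA dye, pinned compound after 5 h, 37 C incubation over 40 h; viable cells give no appreciable fluorescence.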

[3] = A CellTox Green Cytotoxicity Assay to monitor cytotoxicity in HepG2 cells - 0 hour (AID 1224882); further: on the % scale 0 is the no-effect control and ±100 the full control effect; nearly all actives have a fitted effect of over 35% in size
Procedure, shortened: (§3)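 Cytotoxicity was tracked as dead-cell DNA fluorescence in HepG2 cells treated with test compounds at 37 C; each time-point value comes from one kinetic series spanning 0, 8, 16, 24, 32 and 40 h.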

[4] = A CellTox Green Cytotoxicity Assay to monitor cytotoxicity in HepG2 cells - 32 hour (AID 1224883); further: nearly all actives have a fitted effect of over 50% in size; further: potency means the concentration at half of the fitted maximal effect
Procedure, shortened: as §3

[5] = A CellTox Green Cytotoxicity Assay to monitor cytotoxicity in HEK293 cells - 8 hour (AID 1224884); further: on the % scale 0 is the no-effect control and ±100 the full control effect; nearly all actives have a fitted effect of over 35% in size
Procedure, shortened: as §2

[6] = qHTS RealTime-Glo MT Cell Viability Assay in HepG2 cells - 16 hour (AID 1224885); further: nearly all actives have a fitted effect of over 50% in size; further: potency means the concentration at half of the fitted maximal effect
Procedure, shortened: (§4)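 Viability was tracked continuously by NanoLuc luminescence from prosubstrate reduced by living HepG2 cells, at successive time points over 40 h of compound exposure. Cells with reagent were preincubated 5 h at 37 °C before compound addition.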

[7] = qHTS RealTime-Glo MT Cell Viability Assay in HEK293 cells - 24 hour (AID 1224886); further: nearly all actives have a fitted effect of over 50% in size; further: potency means the concentration at half of the fitted maximal effect
Procedure, shortened: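 Viability tracked continuously by luminescence as live cells reduce a prosubstrate for NanoLuc; HEK293 cells preincubated 5 h, compound-treated at 37 C, and read at 0, 8, 16, 24, 32 and 40 h.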

[8] = qHTS RealTime-Glo MT Cell Viability Assay in HEK293 cells - 8 hour (AID 1224887); further: nearly all actives have a fitted effect of over 50% in size; further: potency means the concentration at half of the fitted maximal effect
Procedure, shortened: as §1

[9] = A CellTox Green Cytotoxicity Assay to monitor cytotoxicity in HEK293 cells - 16 hour (AID 1224888); further: on the % scale 0 is the no-effect control and ±100 the full control effect; nearly all actives have a fitted effect of over 35% in size
Procedure, shortened: as §2

[10] = qHTS RealTime-Glo MT Cell Viability Assay in HepG2 cells - 0 hour (AID 1224889)
Procedure, shortened: as §4

[11] = A CellTox Green Cytotoxicity Assay to monitor cytotoxicity in HepG2 cells - 8 hour (AID 1224890); further: on the % scale 0 is the no-effect control and ±100 the full control effect; nearly all actives have a fitted effect of over 45% in size
Procedure, shortened: as §3

[12] = qHTS assay to identify small molecule antagonists of the androgen receptor (AR) signaling pathway using the MDA cell line in the presence of 0.5 nM R1881 - cell viability counter screen (AID 1259242); further: nearly all actives have a fitted effect of over 45% in size; further: potency means the concentration at half of the fitted maximal effect
Procedure, shortened: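 Cells seeded at 3,000/well and allowed 5 hr at 37C, 0% CO2 before compound transfer and R1881 (0.5 nM final) addition; 16 hr later, live-cell protease fluorescence indicated cytotoxicity.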

[13] = target: Estrogen receptor (Homo sapiens) (UniProt P03372); experiment: qHTS assay to identify small molecule antagonists of the estrogen receptor alpha (ER-alpha) signaling pathway using the BG1 cell line in the presence of 0.1 nM 17-beta-estradiol (AID 1259244); further: nearly all actives have a fitted effect of over 50% in size; further: potency means the concentration at half of the fitted maximal effect
Sequence of Estrogen receptor (Homo sapiens) (P03372 whole entry, looked up): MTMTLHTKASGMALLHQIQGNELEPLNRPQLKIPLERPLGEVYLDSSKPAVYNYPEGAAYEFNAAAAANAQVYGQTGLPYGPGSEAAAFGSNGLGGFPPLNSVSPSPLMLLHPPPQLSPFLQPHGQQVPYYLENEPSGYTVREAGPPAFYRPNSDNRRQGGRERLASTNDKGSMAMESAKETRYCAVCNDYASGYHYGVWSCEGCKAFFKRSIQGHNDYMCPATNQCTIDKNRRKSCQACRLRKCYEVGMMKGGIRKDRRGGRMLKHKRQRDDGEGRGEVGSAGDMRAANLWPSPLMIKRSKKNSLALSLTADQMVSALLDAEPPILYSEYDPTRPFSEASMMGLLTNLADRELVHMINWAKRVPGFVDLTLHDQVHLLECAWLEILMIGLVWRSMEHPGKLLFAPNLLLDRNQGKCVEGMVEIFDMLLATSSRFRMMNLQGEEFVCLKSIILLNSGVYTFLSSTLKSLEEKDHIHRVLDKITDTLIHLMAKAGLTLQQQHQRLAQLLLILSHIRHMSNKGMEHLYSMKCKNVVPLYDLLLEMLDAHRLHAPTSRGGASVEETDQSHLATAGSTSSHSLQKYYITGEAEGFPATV
Procedure, shortened: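 Luciferase signal from VM7Luc4E2 ERE-reporter cells, co-dosed with test compound and 0.1 nM final 17beta-estradiol for 22 h, read with ONE-Glo.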

[14] = qHTS assay to identify small molecule HDAC inhibitors (AID 1259364); further: potency means the concentration at half of the fitted maximal effect;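 further: wild-type HCT-116 cells with endogenous class I/II HDAC activity; nearly all actives have a fitted effect of over 45% in size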
Procedure, shortened: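 HCT-116 wt cells, 1,500/well, overnight attach. Compounds (DMSO) 2 h, 37 °C. HDAC-Glo I/II, 30 min RT. Luminescence.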

[15] = qHTS assay to identify small molecule HDAC inhibitors - cell viability counter screen (AID 1259365)
Procedure, shortened: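 HCT-116 (wild type), 1,500 cells/well, overnight 37C/5% CO2; compound in DMSO 2hr; CellTiter-Glo 30min RT; luminescence read.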

[16] = qHTS assay to identify small molecule agonists of the sonic hedgehog signaling (Shh) pathway - cell viability counter screen (AID 1259366); further: nearly all actives have a fitted effect of over 50% in size; further: potency means the concentration at half of the fitted maximal effect
Procedure, shortened: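 CellTiter-Fluor fluorescence read-out, 1 hr at 37C, added after 23hr compound exposure. Cells: 3T3 Gli1-Luc, an NIH/3T3 clone with stably integrated Gli1-Luc reporter, plated 4hr before compound.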

[17] = qHTS assay to identify small molecule antagonists of the sonic hedgehog signaling (Shh) pathway - cell viability counter screen (AID 1259367); further: nearly all actives have a fitted effect of over 55% in size; further: potency means the concentration at half of the fitted maximal effect
Procedure, shortened: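 Conditioned medium drove Shh signaling in 3T3 Gli1-Luc cells exposed to compounds at 37C and 5% CO2. Viability was determined from CellTiter-Fluor fluorescence, with reagent incubated 1 hr after 23 hr of treatment.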

[18] = qHTS assay to identify small molecule antagonists of the estrogen receptor alpha (ER-alpha) signaling pathway using the BG1 cell line in the presence of 0.1 nM 17-beta-estradiol - cell viability counter screen (AID 1259241); further: nearly all actives have a fitted effect of over 40% in size; further: potency means the concentration at half of the fitted maximal effect
Procedure, shortened: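 Live-cell protease activity (CellTiter-Fluor fluorescence, 30 min) was read in the same wells after VM7Luc4E2 cells had been exposed to compounds with 0.1 nM 17beta-estradiol for 22 hr at 37C.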

[19] = target: Androgen receptor (Homo sapiens) (UniProt P10275); experiment: qHTS assay to identify small molecule antagonists of the androgen receptor (AR) signaling pathway using the MDA cell line in the presence of 0.5 nM R1881 (AID 1259243)
Sequence of Androgen receptor (Homo sapiens) (P10275 whole entry, looked up): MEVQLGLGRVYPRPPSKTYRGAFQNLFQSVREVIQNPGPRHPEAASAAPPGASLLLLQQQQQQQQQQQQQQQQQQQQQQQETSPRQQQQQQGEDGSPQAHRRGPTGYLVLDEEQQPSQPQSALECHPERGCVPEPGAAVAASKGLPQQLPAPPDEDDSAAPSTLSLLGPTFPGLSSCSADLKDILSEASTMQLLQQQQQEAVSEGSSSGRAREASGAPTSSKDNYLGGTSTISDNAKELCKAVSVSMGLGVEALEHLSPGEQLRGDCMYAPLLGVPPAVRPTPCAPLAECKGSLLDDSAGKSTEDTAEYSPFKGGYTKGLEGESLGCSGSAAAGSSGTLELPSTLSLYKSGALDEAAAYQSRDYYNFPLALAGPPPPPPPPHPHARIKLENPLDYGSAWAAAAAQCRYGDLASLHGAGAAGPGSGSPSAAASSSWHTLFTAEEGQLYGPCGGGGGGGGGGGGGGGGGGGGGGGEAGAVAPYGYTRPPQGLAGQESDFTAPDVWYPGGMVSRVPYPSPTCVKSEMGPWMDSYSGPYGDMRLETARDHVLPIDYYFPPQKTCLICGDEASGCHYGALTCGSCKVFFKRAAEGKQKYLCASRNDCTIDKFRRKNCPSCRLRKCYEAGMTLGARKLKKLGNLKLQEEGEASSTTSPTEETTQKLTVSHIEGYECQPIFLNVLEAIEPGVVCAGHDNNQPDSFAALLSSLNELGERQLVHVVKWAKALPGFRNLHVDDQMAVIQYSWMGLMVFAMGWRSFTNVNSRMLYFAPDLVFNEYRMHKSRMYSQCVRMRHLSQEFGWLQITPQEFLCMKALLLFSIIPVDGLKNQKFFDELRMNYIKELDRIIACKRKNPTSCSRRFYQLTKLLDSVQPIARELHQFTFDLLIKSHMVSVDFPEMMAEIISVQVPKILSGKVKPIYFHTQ
Procedure, shortened: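 Luminescence from an AR/GR-responsive MMTV-luciferase construct in MDA-kb2 breast carcinoma cells, read 30 min after ONE-Glo, following 16 hr co-treatment with compounds and 0.5 nM R1881.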

[20] = qHTS assay to identify small molecule phospholipidosis (PLD) inducers (AID 1259344; active means well fitted curve in the direction sought with a large enough effect; an effect the other way counts as inactive or inconclusive; further: on the % scale 0 is the no-effect control and ±100 the full control effect)
Procedure, shortened: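 After 4 h attachment on collagen I, HepG2 cells were dosed with compound alongside LipidTOX Red, kept 24 h at 37 C, fixed, and imaged for lamellar phospholipid pits.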

O=C(O)CCCCCCCCCCCBr
active: Potency [14] 24.4 µM
inactive: Potency [1] | Potency [2] | Potency [3] | Potency [4] | Potency [5] | Potency [6] | Potency [7] | Potency [8] | Potency [9] | Potency [10] | Potency [11] | Potency [12] | Potency [13] | Potency [15] | Potency [16] | Potency [17]

c1ccc(C[n+]2cccc3ccccc32)cc1
inactive: Potency [1] | Potency [2] | Potency [3] | Potency [4] | Potency [5] | Potency [6] | Potency [7] | Potency [8] | Potency [9] | Potency [10] | Potency [11] | Potency [18] | Potency [14] | Potency [15] | Potency [16]
active: Potency [13] 27.3 µM

O=C1c2ccccc2C(=O)c2c(O)c(O)cc(O)c21
inactive: Potency [1] | Potency [2] | Potency [3] | Potency [4] | Potency [5] | Potency [6] | Potency [7] | Potency [8] | Potency [9] | Potency [11] | Potency [14] | Potency [15]

C=C1CCC2CC1C2(C)C (stereo unspecified)
inactive: Potency [1] | Potency [2] | Potency [3] | Potency [4] | Potency [5] | Potency [6] | Potency [7] | Potency [8] | Potency [10] | Potency [11] | Potency [18] | Potency [12] | Potency [13] | Potency [14] | Potency [15] | Potency [16] | Potency [17]

CCCC(=O)C(=O)O
inactive: Potency [1] | Potency [2] | Potency [3] | Potency [4] | Potency [5] | Potency [6] | Potency [7] | Potency [8] | Potency [10] | Potency [11] | Potency [18] | Potency [12] | Potency [13] | Potency [14] | Potency [15] | Potency [16] | Potency [17]

CCOc1ccc(Cc2nccc3cc(OCC)c(OCC)cc23)cc1OCC
inactive: Potency [1] | Potency [2] | Potency [3] | Potency [5] | Potency [9] | Potency [10] | Potency [11] | Potency [18] | Potency [20] | Potency [15] | Potency [16] | Potency [17]
active: Potency [4] 5.35 µM | Potency [6] 19 µM | Potency [7] 7.56 µM | Potency [8] 10.7 µM | Potency [19] 10.6 µM | Potency [13] 8.41 µM

CN(C)CCN1C(=O)c2ccccc2N(C)c2ccccc21
inactive: Potency [1] | Potency [2] | Potency [3] | Potency [4] | Potency [5] | Potency [6] | Potency [7] | Potency [8] | Potency [9] | Potency [10] | Potency [11] | Potency [12] | Potency [13] | Potency [20] | Potency [14] | Potency [15] | Potency [16] | Potency [17]

OCCOCC#CCOCCO
inactive: Potency [1] | Potency [2] | Potency [3] | Potency [4] | Potency [5] | Potency [6] | Potency [7] | Potency [8] | Potency [9] | Potency [10] | Potency [11] | Potency [12] | Potency [13] | Potency [15] | Potency [16] | Potency [17]

c1ccc2c(c1)CCc1ccccc1N2
active: Potency [2] 49.2 µM
inactive: Potency [1] | Potency [3] | Potency [4] | Potency [5] | Potency [6] | Potency [7] | Potency [8] | Potency [9] | Potency [10] | Potency [11] | Potency [18] | Potency [12] | Potency [16] | Potency [17]

CO[C@]1(NC(=O)CSC(F)F)C(=O)N2C(C(=O)O)=C(CSc3nnnn3CCO)CO[C@H]21
inactive: Potency [1] | Potency [2] | Potency [3] | Potency [4] | Potency [5] | Potency [6] | Potency [7] | Potency [8] | Potency [9] | Potency [11] | Potency [18] | Potency [12] | Potency [13] | Potency [20] | Potency [16] | Potency [17]

O=[N+]([O-])c1ccc(Nc2ccc(Nc3ccccc3)c(S(=O)(=O)O)c2)c([N+](=O)[O-])c1
inactive: Potency [1] | Potency [2] | Potency [3] | Potency [4] | Potency [5] | Potency [6] | Potency [7] | Potency [8] | Potency [9] | Potency [11]

CCC1CO1 (stereo unspecified)
inactive: Potency [1] | Potency [2] | Potency [3] | Potency [4] | Potency [5] | Potency [6] | Potency [7] | Potency [8] | Potency [9] | Potency [11] | Potency [18] | Potency [12] | Potency [14] | Potency [15] | Potency [16] | Potency [17]

Nc1cccc2c1CN(C1CCC(=O)NC1=O)C2=O (stereo unspecified)
inactive: Potency [1] | Potency [2] | Potency [3] | Potency [4] | Potency [5] | Potency [6] | Potency [7] | Potency [8] | Potency [9] | Potency [11] | Potency [18] | Potency [12] | Potency [13] | Potency [20] | Potency [14] | Potency [15] | Potency [16] | Potency [17]

C[C@@]12CCC[C@H]1[C@@H]1CC[C@H]3C[C@@H](O)CC[C@]3(C)[C@H]1CC2
inactive: Potency [1] | Potency [2] | Potency [3] | Potency [4] | Potency [5] | Potency [6] | Potency [7] | Potency [8] | Potency [9] | Potency [10] | Potency [11] | Potency [12] | PLD induction [20] 17.2% [at 7.66 µM] | Potency [15] | Potency [16] | Potency [17]

C[C@H]1C[C@H](O)c2ccsc2S1(=O)=O
inactive: Potency [1] | Potency [2] | Potency [3] | Potency [4] | Potency [5] | Potency [6] | Potency [7] | Potency [8] | Potency [10] | Potency [11] | Potency [18] | Potency [12] | Potency [13] | Potency [14] | Potency [15] | Potency [16] | Potency [17]

O=C1NC(=O)c2cc([N+](=O)[O-])ccc21
inactive: Potency [1] | Potency [2] | Potency [3] | Potency [4] | Potency [5] | Potency [6] | Potency [7] | Potency [8] | Potency [9] | Potency [10] | Potency [11] | Potency [12] | Potency [13] | Potency [14] | Potency [15] | Potency [16] | Potency [17]

CC(=O)Nc1cc(S(=O)(=O)O)cc2cc(S(=O)(=O)O)c(N=Nc3ccccc3)c(O)c12
active: Potency [18] 19.3 µM | Potency [12] 27.3 µM | Potency [16] 27.3 µM | Potency [17] 24.3 µM
inactive: Potency [1] | Potency [2] | Potency [3] | Potency [4] | Potency [5] | Potency [6] | Potency [7] | Potency [8] | Potency [10] | Potency [11] | Potency [14]
